A selection: hits, their analogues and other compounds. The true share with any hit is near 8.3%.
Chronic BCR inh: blocks chronic active B-cell receptor signaling; ABC-DLBCL IkBa-CBG/CBR reporter, luminescence ratio, 4 h; 340,000 tested, 0.05% active; Potency, µM (highest dose often 46.1 µM), inactives show at the top dose activity change, negative = inhibition, hits mostly inhibitors; active = well fitted inhibition curve with a large enough effect in the signal ratio, with a control signal flat, not every such curve was filed as active; inconclusive = small, poorly fitted or top-dose-only effect, or effect the other way, or a change in a side signal; the % refers to the signal ratio;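 note: potency is the fitted concentration of half-maximal effect; plate controls were basal doxycycline-induced cells for no effect and cells given 10 µM MG132 for full effect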
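Cell line TMD8 (human ABC DLBCL), stably expressing tet-inducible CBG68-IkBa fusion and CBR; IMDM/0.5% FBS; cpd up to 46 uM; dox induction, 4 h, 37C/5% CO2; dual luminescence; green/red ratio; MG132 control.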
SW480 rereplic: induces DNA re-replication in SW480 colon adenocarcinoma cells; SW480 DNA re-replication, Hoechst DNA content imaging, 48 h; Potency, µM (highest dose often 46.1 µM), inactives show at the highest dose re-replication activation, actives largely listed as activators; 340,000 tested, 1.8% active; note: potency is the fitted concentration of half-maximal effect; % of control where 0% means no effect; nearly all actives have a fitted effect of over 55% in size
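Per well, 250 cells were exposed to pinned compound for 48 hr. Nuclear DNA was visualised with Hoechst (40 min, 37 C) and total object intensity recorded by fluorescence scanning.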
RORg inh: ROR gamma (mouse) transcription inhibition | 310,000 tested, 5.4% active | P51450 | Potency, µM (titrated, usually from 53.6 µM), without a hit: at the highest dose activity change, negative = inhibition, usual class: inhibitors | Drosophila S2 Gal4-RORgamma UAS-luciferase reporter, 20 h; note: potency is the fitted concentration of half-maximal effect; % is set by controls: 0 for no effect and ±100 for the full control effect; nearly all actives have a fitted effect of over 60% in size
Target sequence (P51450 whole entry, looked up, the tested form may be a part): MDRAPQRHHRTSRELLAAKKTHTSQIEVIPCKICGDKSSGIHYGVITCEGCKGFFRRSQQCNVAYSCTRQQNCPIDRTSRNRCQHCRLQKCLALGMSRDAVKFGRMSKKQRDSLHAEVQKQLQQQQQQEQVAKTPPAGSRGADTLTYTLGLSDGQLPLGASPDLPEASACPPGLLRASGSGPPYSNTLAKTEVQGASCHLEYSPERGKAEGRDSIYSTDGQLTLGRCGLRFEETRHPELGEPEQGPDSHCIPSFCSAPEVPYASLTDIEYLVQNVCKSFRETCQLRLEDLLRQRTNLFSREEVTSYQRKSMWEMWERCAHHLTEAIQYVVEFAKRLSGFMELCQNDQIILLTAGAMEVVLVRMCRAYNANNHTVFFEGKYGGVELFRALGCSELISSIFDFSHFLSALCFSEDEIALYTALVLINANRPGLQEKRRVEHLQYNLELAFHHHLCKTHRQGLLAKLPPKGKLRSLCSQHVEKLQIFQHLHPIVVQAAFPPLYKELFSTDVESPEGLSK
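Stable Schneider cell line, Gal4 DNA-binding domain fused to ROR gamma, UAS-luciferase. Cmpd 1 hr RT → CuSO4 700 uM final → 20 hr RT → luciferase reagent 10 min → luminescence.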
VP16 counter: inhibits Gal4-VP16 luciferase reporter, ROR gamma counter-screen | Drosophila S2 Gal4-VP16 UAS-luciferase, luminescence, 20 h | Potency, µM (series often up to 53.6 µM), inactives show top-dose activity, negative = inhibition, usual class: inhibitors | 310,000 tested, 3.5% active | AID 2546;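 note: Gal4-VP16 expression switched on by copper sulfate through the metallothionein promoter; potency is the fitted concentration of half-maximal effect; % is set by controls: 0 for no effect and ±100 for the full control effect; nearly all actives have a fitted effect of over 50% in size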
Giardia kill: Giardia lamblia killing; activity change, % at 7.66 µM, hits read low; Giardia lamblia trophozoite viability; AID 540267; 340,000 tested, 0.15% active; in the data active = activity change below about -80%; inconclusive = between about -30% and that limit;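 note: parasites exposed to compound for two days anaerobically before the ATP read; % is set by controls: 0 for no effect and ±100 for the full control effect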
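Giardia trophozoites, 100 cells per well, were exposed to compounds for 48 hrs at 37 deg C under anaerobic conditions; viability was then read as ATP content by bioluminescence after 15-30 min at room temperature.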
MCF10A rereplic: inducers of DNA re-replication in MCF 10A breast cells. MCF 10A DNA re-replication, Hoechst nuclear intensity, 48 h. Potency, µM (highest dose often 46.1 µM), for the others: at the top dose activity, positive = re-replication, usual class: activators. 350,000 tested, 2.9% active. AID 624296; note: potency is the fitted concentration of half-maximal effect; % of control where 0% means no effect; nearly all actives have a fitted effect of over 50% in size
The depositor's hits bear a star; [ ] = another dose, or the depositor's remark. Unless noted, calls come from the whole dose curve; as a rule, active = well fitted curve in the direction sought with a large enough effect; inconclusive = small, poorly fitted or top-dose-only effect, or another doubt; inactive = no such curve, though single readings can be large; an effect the other way counts as inactive or inconclusive.

For CC(C)NC(=S)N/N=C/c1cccnc1 the results were Chronic BCR inh inconclusive, SW480 rereplic 1%, RORg inh inconclusive, VP16 counter -25%, Giardia kill -2 and MCF10A rereplic 0%.
Screening CC(=O)Oc1cc2c(cc1Cl)C1(CC(c3ccccc3Cl)O2)CC(C)(C)NC(=S)N1 (configuration not stated) returned Chronic BCR inh inconclusive, SW480 rereplic -12%[9.22 µM], RORg inh 10µM*, VP16 counter inconclusive, Giardia kill -4 and MCF10A rereplic inconclusive.
For Cc1ccc(C(=O)NCCNc2nc3cc(C)c(C)cc3cc2C)cc1 the results were Chronic BCR inh 4%, SW480 rereplic 8.2µM*, RORg inh 11%, VP16 counter -6%, Giardia kill 6 and MCF10A rereplic 8.2µM*.
O=C(Cn1ncc(Cl)c(Cl)c1=O)c1ccc(Cl)cc1 was read as Chronic BCR inh inconclusive, SW480 rereplic inconclusive, RORg inh inconclusive, VP16 counter -66%, Giardia kill 10 and MCF10A rereplic 9.2µM*.
O=C(C(=O)N1CCN(c2ccc([N+](=O)[O-])cc2)CC1)c1cn(CC(=O)N2CCOCC2)c2ccccc12 was read as Chronic BCR inh -1%, SW480 rereplic -3%, RORg inh inconclusive, VP16 counter 4%, Giardia kill -7 and MCF10A rereplic 9%.
Cc1occc1C(=O)N/N=C/C=C/c1ccccc1 was read as Chronic BCR inh inconclusive, SW480 rereplic 70%, RORg inh 7.1µM*, VP16 counter inconclusive, Giardia kill 24 and MCF10A rereplic 29%.
Screening COCc1cc(C)nc(OCC(=O)N/N=C/c2ccccc2O)c1C#N returned Chronic BCR inh -2%, SW480 rereplic 5%, RORg inh 16µM*, VP16 counter -7%, Giardia kill 17 and MCF10A rereplic 8%.
Screening CCC(=O)N(c1nnc(SCC(=O)Nc2ccccc2Cl)s1)C1CC1 returned Chronic BCR inh -3%, SW480 rereplic -12%, Giardia kill -14 and MCF10A rereplic 10%.
COc1cc(/C=C2\CC/C(=C\c3cc(OC)c(O)c(OC)c3)C2=O)cc(OC)c1O was read as Chronic BCR inh inconclusive, SW480 rereplic inconclusive, RORg inh inconclusive, VP16 counter inconclusive, Giardia kill -6 and MCF10A rereplic inconclusive.
For O=C(C1=C[C@H](c2csc3ccccc23)C[C@H](OCc2ccc(CO)cc2)O1)N1CCCCCCC1 the results were SW480 rereplic 1%, Giardia kill 2 and MCF10A rereplic 23µM*.
For c1ccc(CNCCNCc2ccccc2)cc1 the results were SW480 rereplic -1%, RORg inh 2%, VP16 counter 3% and MCF10A rereplic 12%.
For COc1cc2c(cc1OC)C(c1ccc3c(c1)OCO3)C1=C(CC(C)(C)CC1=O)N2 (configuration not stated) the results were Chronic BCR inh -2%, SW480 rereplic -4%, RORg inh -22%, VP16 counter 5%, Giardia kill 14 and MCF10A rereplic inconclusive.
`CC(Oc1cccnc1[N+](=O)[O-])C(=O)N1CCc2ccccc21` (configuration not stated) gave Chronic BCR inh inconclusive, SW480 rereplic inconclusive, Giardia kill -29 and MCF10A rereplic 18%.
For CCOC(=O)CN1C(=O)S/C(=C/c2ccc(N3CCCCC3)o2)C1=O the results were Chronic BCR inh -4%, SW480 rereplic 0%, RORg inh -6%, VP16 counter -8%, Giardia kill -9 and MCF10A rereplic 1%.
For O=S(=O)(c1ccc2nc(-c3ccccc3)[nH]c2c1)N1CCN(c2ccc(Cl)cc2)CC1 the results were Chronic BCR inh 0%, SW480 rereplic inconclusive, RORg inh -1%, VP16 counter -13%, Giardia kill -1 and MCF10A rereplic 16µM*.
`COc1cc(C(=O)NCc2ccccc2Cl)ccc1OCC(=O)N1CCOCC1` gave SW480 rereplic -66%, Giardia kill -12 and MCF10A rereplic -2%.
For COCCn1c(=S)[nH]c2cc(C(=O)N3CCN(c4cccc(Cl)c4)CC3)ccc2c1=O the results were Chronic BCR inh 9%, SW480 rereplic inconclusive, RORg inh 11µM*, VP16 counter inconclusive, Giardia kill 11 and MCF10A rereplic inconclusive.
Cc1sc2ncnc(NCc3cccs3)c2c1C was read as Chronic BCR inh inconclusive, SW480 rereplic -1%, RORg inh -13%, VP16 counter 10µM*, Giardia kill 9 and MCF10A rereplic 9%.
COc1ccc(-c2ccc(/C=C3/C(=N)N4C=CSC4=NC3=O)o2)c([N+](=O)[O-])c1 was read as Chronic BCR inh inconclusive, SW480 rereplic -1%, RORg inh 2.5µM*, VP16 counter 3.5µM*, Giardia kill 3 and MCF10A rereplic 16%.
O=C(Cc1ccccc1)c1ccccc1C(=O)N1CCCCC1 was read as Chronic BCR inh inconclusive, SW480 rereplic -3%, RORg inh 3%, VP16 counter -6%, Giardia kill 0 and MCF10A rereplic -16%.
`CC(OC(=O)Cc1coc2cc3c(cc12)CCC3)C(=O)NC(N)=O` (configuration not stated) gave Chronic BCR inh -14%, SW480 rereplic -8%, RORg inh -1%, VP16 counter 5%, Giardia kill -10 and MCF10A rereplic 7%.
Cc1cc(-c2nn(-c3ccccc3)cc2/C=C2\SC(N)=NC2=O)ccc1OC(C)C was read as Chronic BCR inh -4%, SW480 rereplic inconclusive, RORg inh 21%, VP16 counter -8%, Giardia kill -4 and MCF10A rereplic 4.1µM*.
Screening O=[N+]([O-])/C=C/c1cc2ccccc2[nH]1 returned Chronic BCR inh inconclusive, SW480 rereplic 1%, RORg inh 10µM*, VP16 counter inconclusive, Giardia kill -4 and MCF10A rereplic inconclusive.
Screening Cc1ccc(-n2c(=O)c3sccc3n(Cc3cc(=O)n4cc(Cl)ccc4n3)c2=O)cc1F returned Chronic BCR inh 4%, SW480 rereplic 5%, RORg inh 14%, VP16 counter -2%, Giardia kill -8 and MCF10A rereplic -27%.
COc1ccc(-c2nc3cnc(N4CCNCC4)nc3n(CCc3ccccc3)c2=O)cc1 was read as RORg inh 0% and VP16 counter -3%.

Screens: PubChem BioAssay, National Center for Advancing Translational Sciences (NCATS)
